Screening data: PubChem, National Center for Advancing Translational Sciences (NCATS)
The list is not random: actives were taken first. Their share in the collection is about 3.3%.
FBPA Giardia inh: qHTS Assay for Inhibitors of Fructose-1,6-bisphosphate Aldolase from Giardia Lamblia; 290,000 tested, 0.71% active; Potency, µM (titrated, usually from 59.6 µM), actives largely listed as inhibitors; purified Giardia FBPA; A8B2U2; AID 2451, 2010; also: nearly all actives have a fitted effect of over 55% in size
Target sequence (A8B2U2 whole entry, looked up): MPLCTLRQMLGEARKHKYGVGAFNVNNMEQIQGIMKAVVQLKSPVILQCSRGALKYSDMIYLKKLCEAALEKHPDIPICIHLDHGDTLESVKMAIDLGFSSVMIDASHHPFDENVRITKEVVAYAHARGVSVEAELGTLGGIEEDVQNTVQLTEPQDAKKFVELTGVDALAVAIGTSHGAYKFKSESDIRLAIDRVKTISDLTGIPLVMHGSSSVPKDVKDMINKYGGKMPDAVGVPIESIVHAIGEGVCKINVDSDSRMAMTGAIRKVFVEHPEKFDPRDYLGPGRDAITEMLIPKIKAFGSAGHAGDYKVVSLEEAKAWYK
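Giardia FBPA (40 nM reagent) was preincubated 10 min at RT with compound (up to 57.5 uM final), then substrate plus GAPDH/TPI/NAD/arsenate coupling system with diaphorase/resazurin was added; resorufin fluorescence (525/598 nm) was read after 20 min.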
Tb PYK inh: qHTS of Trypanosoma Brucei Inhibitors; TbPYK enzyme, Kinase-Glo Plus ATP luminescence, 45 min; Potency, µM (titrated, usually from 76.8 µM), hits mostly inhibitors; 410,000 tested, 0.12% active; also: nearly all actives have a fitted effect of over 50% in size
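Luminescence from Kinase-Glo Plus, added after a 45-minute room-temperature reaction, served as the end-point read-out. The enzyme and substrate were preincubated with compound before ADP (130 uM final) initiated turnover. Concentration-effect curves came from normalized qHTS data.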
LmPK inh: qHTS Assay for Inhibitors of Leishmania Mexicana Pyruvate Kinase (LmPK); purified LmPK, Kinase-Glo ATP luminescence, 1 h; Potency, µM (titrated, usually from 57.5 µM), most hits filed as inhibitors; 290,000 tested, 0.37% active; AID 1721, 2009
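qHTS format; LmPK 0.1 nM; substrates PEP 0.5 mM and ADP 0.1 mM. One-hour room-temperature incubation, then coupled luciferase luminescence; 0.5 nM enzyme wells mark activation.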
RE007 growth inh: qHTS Assay for Inhibitors of the HIV-1 protein Vpr. Potency, µM (top dose mostly 92.2 µM), hits mostly inhibitors. 360,000 tested, 0.21% active. AID 651644, 2012. S. pombe RE007 Vpr strain, BacTiter-Glo ATP luminescence, 24 h; active = well fitted falling curve with a large enough effect; inconclusive = small, poorly fitted or top-dose-only effect; inactive = no such curve, though single readings can be large or run the other way; also: nearly all actives have a fitted effect of over 50% in size
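Fission yeast strain RE007, carrying one chromosomally integrated HIV-1 vpr copy, was seeded at OD 0.01 in PMG+AL medium with 23 nL pinned compound. After 24 h at 30 °C and 99% humidity, viability was read by BacTiter-Glo luminescence.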
Sm TGR block: qHTS Assay for the Inhibitors of Schistosoma Mansoni Peroxiredoxins. Schistosoma mansoni thioredoxin glutathione reductase (TGR), Q962Y6. purified TGR, DTNB reduction, TNB absorbance 405 nm. Potency, µM (top dose mostly 114 µM), hits mostly inhibitors. 360,000 tested, 3% active. AID 485364, 2010; also: nearly all actives have a fitted effect of over 60% in size
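TGR 20 nM + NADPH 100 uM (dispensed conc.), cpd preinc 15 min RT; start with NADPH (500 uM addition) then DTNB (15 mM addition). Kinetic TNB absorbance, 405 nm filter. Four-parameter Hill fit across titration.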
A number is an active result. Unless noted, calls follow the shape of the dose curve; as a rule, active = well fitted curve in the direction sought with a large enough effect; inconclusive = small, poorly fitted or top-dose-only effect, or another doubt; inactive = no such curve, though single readings can be large; an effect the other way counts as inactive or inconclusive.

Results for Cc1ccccc1-c1nc(CS(=O)CC(=O)NC(C)CCc2ccccc2)c(C)o1 (configuration not stated) ?
Tb PYK inh: inactive; LmPK inh: inactive; RE007 growth inh: inactive; Sm TGR block: 0.14µM

How did COCCCNC(=O)C(=O)NC1CCCCC1C (configuration not stated) do in these assays?
FBPA Giardia inh: inactive; Tb PYK inh: inactive; LmPK inh: inactive; RE007 growth inh: inactive; Sm TGR block: inactive

What do the screens show for `CCOC(=O)c1cn(-c2ccc(F)c(F)c2F)c2c(F)c(F)c(F)cc2c1=O`?
FBPA Giardia inh: inactive; Tb PYK inh: inactive; LmPK inh: inactive; RE007 growth inh: inactive; Sm TGR block: inactive

What do the screens show for `COC(=O)c1cc(C(=O)Nc2ccc(Cl)cn2)cc([N+](=O)[O-])c1`?
FBPA Giardia inh: inactive; Tb PYK inh: inactive; LmPK inh: inactive; RE007 growth inh: inactive; Sm TGR block: inactive

Results for COc1ccc(OCCOc2cccc(C=C3C(=O)NC(=O)NC3=O)c2)cc1 ?
FBPA Giardia inh: inactive; LmPK inh: inactive; Sm TGR block: 11.2µM

How did COc1ccc(CCC(=O)NCC(c2ccco2)N2CCc3ccccc32)cc1 (configuration not stated) do in these assays?
Tb PYK inh: inactive; RE007 growth inh: inactive; Sm TGR block: inactive

How did CC(=O)c1cc(CN2CCCCC2)cc(OC(C)C)c1 do in these assays?
FBPA Giardia inh: inactive; Tb PYK inh: inactive; LmPK inh: inactive; RE007 growth inh: inactive; Sm TGR block: inactive

What do the screens show for `O=C(/C=C/c1ccco1)Nc1ccccc1C(=O)Nc1cccc(C(=O)O)c1`?
FBPA Giardia inh: inactive; Tb PYK inh: inactive; LmPK inh: inactive; RE007 growth inh: inactive; Sm TGR block: 25µM

What do the screens show for `CSc1nnc(NC(=O)c2nc(S(=O)(=O)Cc3cccc(C)c3)ncc2Cl)s1`?
Tb PYK inh: inactive; LmPK inh: inactive; RE007 growth inh: inactive; Sm TGR block: 20µM

Results for O=C(/C=C/c1ccc(Br)o1)NC(c1ccccc1)c1ccccc1 ?
FBPA Giardia inh: inactive; Tb PYK inh: inactive; LmPK inh: inactive; RE007 growth inh: inactive; Sm TGR block: 45µM

How did Cc1nc(N)sc1C(=O)N1N=N1 do in these assays?
FBPA Giardia inh: inactive; Tb PYK inh: inactive; LmPK inh: inactive; RE007 growth inh: inactive; Sm TGR block: 2.51µM

How did COc1cc(NC(=S)Nc2ccc(OC(F)F)cc2)cc(OC)c1 do in these assays?
FBPA Giardia inh: inactive; Tb PYK inh: inactive; LmPK inh: inactive; RE007 growth inh: inactive; Sm TGR block: inconclusive

Results for COc1ccc(OC)c(-n2c(-c3cc(-c4ccccc4)n[nH]3)n[nH]c2=S)c1 ?
FBPA Giardia inh: inactive; Tb PYK inh: inconclusive; LmPK inh: 10µM; RE007 growth inh: inactive; Sm TGR block: inactive

What do the screens show for `N/C(CS(=O)(=O)c1ccccn1)=N\OC(=O)c1ccc(Cl)cc1`?
FBPA Giardia inh: inactive; Tb PYK inh: inactive; LmPK inh: inactive; RE007 growth inh: inactive; Sm TGR block: inactive

How did CSc1ncc(CN2CCCC(C(=O)Nc3ccc(-c4ccco4)cc3)C2)cn1 (configuration not stated) do in these assays?
FBPA Giardia inh: inactive; Tb PYK inh: inactive; LmPK inh: inactive; RE007 growth inh: inactive; Sm TGR block: 18µM

How did CCOC(=O)N1CCc2c(sc(NCc3sccc3C)c2C(=O)Nc2cc(OC)ccc2OC)C1 do in these assays?
Tb PYK inh: inconclusive; Sm TGR block: inactive

What do the screens show for `CCOC(=O)CN=C1CC(C)(C)CC2=C1Sc1ncnc(N(C)C)c1N2`?
FBPA Giardia inh: 2.5µM; Tb PYK inh: inconclusive; LmPK inh: inactive; RE007 growth inh: inactive; Sm TGR block: inconclusive

Results for CC(C)C(=O)Nc1ccc(N2CCCC2)cc1 ?
FBPA Giardia inh: inconclusive; Tb PYK inh: inactive; LmPK inh: inactive; RE007 growth inh: inactive; Sm TGR block: 35µM

What do the screens show for `Cc1ccc(CN(C)C(=O)c2ccccc2Oc2ccccc2)o1`?
FBPA Giardia inh: inactive; Tb PYK inh: inconclusive; LmPK inh: inactive; RE007 growth inh: inactive; Sm TGR block: 7.9µM

What do the screens show for `CCOC(=O)c1ccc(N2C(=O)CC(C)(CC)CC2=O)cc1`?
FBPA Giardia inh: inactive; Tb PYK inh: inactive; LmPK inh: inactive; RE007 growth inh: inactive; Sm TGR block: inactive

How did O=C(Nc1ccc2c(c1)nc1n2CCN(Cc2ccccc2)C1)NC1CCCCC1 do in these assays?
FBPA Giardia inh: inconclusive; Tb PYK inh: inactive; LmPK inh: inactive; RE007 growth inh: inactive; Sm TGR block: inconclusive

Results for COc1ccccc1C(=O)C1CCCN(C(=O)C2CCCC2)C1 (configuration not stated) ?
FBPA Giardia inh: inactive; Tb PYK inh: inactive; LmPK inh: inactive; RE007 growth inh: inconclusive; Sm TGR block: inactive

Results for N/C(=N/OC(=O)c1cccc([N+](=O)[O-])c1)c1cccc([N+](=O)[O-])c1 ?
FBPA Giardia inh: inactive; Tb PYK inh: inactive; LmPK inh: inactive; RE007 growth inh: inactive

How did O=C1/C(=C/C=C/c2ccco2)SC(=S)N1NS(=O)(=O)c1ccccc1 do in these assays?
FBPA Giardia inh: inconclusive; Tb PYK inh: inactive; LmPK inh: inactive; RE007 growth inh: inactive; Sm TGR block: 1.8µM

How did COc1cccc(C(=O)c2ncc(C(F)(F)F)cc2Cl)c1 do in these assays?
FBPA Giardia inh: inactive; Tb PYK inh: inactive; LmPK inh: inactive; RE007 growth inh: inactive; Sm TGR block: 50µM

What do the screens show for `Fc1ccc(NC(=S)Nc2ccc(Cl)cc2Cl)cc1`?
FBPA Giardia inh: inactive; Tb PYK inh: inactive; LmPK inh: inactive; RE007 growth inh: inactive; Sm TGR block: 25µM

What do the screens show for `Cc1cc2c(c(=O)n1CCN(C)C)C(c1ccc(Br)cc1)C(C#N)=C(N)O2` (configuration not stated)?
FBPA Giardia inh: inactive; Tb PYK inh: inactive; LmPK inh: inactive; RE007 growth inh: inactive; Sm TGR block: inactive

Results for COc1ccc(C(=O)NC(=S)Nc2cccc3ncccc23)cc1[N+](=O)[O-] ?
Tb PYK inh: inactive; LmPK inh: inactive; RE007 growth inh: inactive; Sm TGR block: 6.3µM

What do the screens show for `Cc1cc(C)nc(SC2CC(=O)N(c3ccc(Cl)cc3)C2=O)n1` (configuration not stated)?
FBPA Giardia inh: inactive; Tb PYK inh: inactive; LmPK inh: inactive; RE007 growth inh: inactive; Sm TGR block: inconclusive
